# PMC10812921, “Transcriptional Coactivator BOB1 (OBF1, OCA-B) Modulates the Specificity of DNA Recognition by the POU-Domain Factors OCT1 and OCT2 in a Monomeric Configuration”
# Target: T1, POU2 (OCT2 POU domain);BOB1 (OBF1, OCA-B) (human;human, UniProt P09086;Q16633 175-386;1-256, |)
# T1 sequence 1: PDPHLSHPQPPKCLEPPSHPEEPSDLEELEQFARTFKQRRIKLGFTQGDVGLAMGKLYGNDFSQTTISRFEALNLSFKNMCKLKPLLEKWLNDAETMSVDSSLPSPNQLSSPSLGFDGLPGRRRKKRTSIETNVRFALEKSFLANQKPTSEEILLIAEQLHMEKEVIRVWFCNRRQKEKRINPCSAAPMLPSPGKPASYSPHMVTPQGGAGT
# T1 sequence 2: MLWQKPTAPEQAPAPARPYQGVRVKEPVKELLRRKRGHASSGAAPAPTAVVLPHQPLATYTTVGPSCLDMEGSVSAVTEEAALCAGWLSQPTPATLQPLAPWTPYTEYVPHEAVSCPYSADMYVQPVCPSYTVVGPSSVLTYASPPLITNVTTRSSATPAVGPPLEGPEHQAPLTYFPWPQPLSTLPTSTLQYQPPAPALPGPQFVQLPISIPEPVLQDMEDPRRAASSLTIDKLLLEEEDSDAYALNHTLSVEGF
# Test: EMSA-SELEX-seq; with BOB1 (ternary complex band); 20 mM Tris-HCl pH 7.6, 140 mM NaCl, 10% glycerol, 0.5 mM EDTA, 0.05% Triton X-100, 0.1 mg/mL BSA, 0.1 mg/mL poly(dI-dC), 5 mM DTT, room temperature, 20 min; high values mean tight binding
# Settings: protein: recombinant;recombinant; copies: 1;1; dsDNA, one strand shown
# How it was run: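 With or without 28 ng coactivator protein, 30 ng of tagged POU-domain protein was combined with 300 ng of a PCR-amplified double-stranded random 35-nt library in 20 μL Tris–HCl pH 7.6 binding buffer for 20 min at RT. The protein came from E. coli BL21 and had been purified under denaturing conditions and renatured. Four rounds of cutting complex bands from native 6% PAGE, elution and PCR amplification preceded Illumina sequencing. The binding preference figure is the percentage of sequenced 8-mers matching a motif pattern.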
row,Sequence,binding signal
1,AGCCCAAA,0.0157 % of ANNNNAAN 8-mers
2,AAACAAAA,0.14 % of ANNNNAAN 8-mers
3,ACGCAAAT,1.38 % of ANNNNAAN 8-mers
4,AACCGAAC,0.0198 % of ANNNNAAN 8-mers
5,AAGACAAA,0.0438 % of ANNNNAAN 8-mers
6,ATCGTAAT,0.0768 % of ANNNNAAN 8-mers
7,AATCTAAG,0.0545 % of ANNNNAAN 8-mers
8,ATATTAAA,0.14 % of ANNNNAAN 8-mers
9,ATGTGAAG,0.0429 % of ANNNNAAN 8-mers
10,AGAGGAAA,0.0619 % of ANNNNAAN 8-mers
11,ACTTAAAG,0.0462 % of ANNNNAAN 8-mers
12,AATCGAAA,0.0438 % of ANNNNAAN 8-mers
13,AAGAGAAT,0.0553 % of ANNNNAAN 8-mers
14,ACGGGAAG,0.0347 % of ANNNNAAN 8-mers
15,AGGTCAAT,0.0636 % of ANNNNAAN 8-mers
16,AAATTAAC,0.196 % of ANNNNAAN 8-mers
17,ATTGGAAC,0.0388 % of ANNNNAAN 8-mers
18,ACCCTAAA,0.0107 % of ANNNNAAN 8-mers
19,ATCGCAAT,0.0347 % of ANNNNAAN 8-mers
20,ACGGAAAG,0.0371 % of ANNNNAAN 8-mers

row,Sequence,binding signal
1,ATGAAAAG,0.0867 % of ANNNNAAN 8-mers
2,AGTACAAC,0.0413 % of ANNNNAAN 8-mers
3,AAGTAAAG,0.0545 % of ANNNNAAN 8-mers
4,ATTCTAAC,0.0322 % of ANNNNAAN 8-mers
5,AAGAGAAG,0.0438 % of ANNNNAAN 8-mers
6,ACATTAAA,0.0611 % of ANNNNAAN 8-mers
7,AACGTAAT,0.071 % of ANNNNAAN 8-mers
8,AGATCAAT,0.0578 % of ANNNNAAN 8-mers
9,ACGGAAAA,0.0446 % of ANNNNAAN 8-mers
10,AACCAAAC,0.0239 % of ANNNNAAN 8-mers
11,ACGTGAAA,0.0297 % of ANNNNAAN 8-mers
12,ACTTCAAG,0.0256 % of ANNNNAAN 8-mers
13,ATACGAAC,0.0347 % of ANNNNAAN 8-mers
14,AGGCAAAC,0.0817 % of ANNNNAAN 8-mers
15,AGCAGAAT,0.0561 % of ANNNNAAN 8-mers
16,AACAGAAA,0.033 % of ANNNNAAN 8-mers
17,ACACGAAA,0.0215 % of ANNNNAAN 8-mers
18,AGGTAAAT,0.391 % of ANNNNAAN 8-mers
19,ACGGCAAC,0.0124 % of ANNNNAAN 8-mers
